Laboratory results published in PubChem BioAssay (NCATS).
Unmarked numbers belong to inactive results. Results filed as inconclusive are left out. Entries that show only a call come without a potency. The source made the active and inactive calls. Unless noted, calls come from the whole dose curve; as a rule, active = well fitted curve in the direction sought with a large enough effect; inconclusive = small, poorly fitted or top-dose-only effect, or another doubt; inactive = no such curve, though single readings can be large; an effect the other way counts as inactive or inconclusive.

How the values were obtained:
[1] = qHTS to identify inhibitors of the type 1 interferon - major histocompatibility complex class I in skeletal muscle: primary screen against the NCATS Mechanism Interrogation Plate v5.0 (MIPE) Libary (AID 1347411); note: nearly all actives have a fitted effect of over 65% in size
Summary of the method: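 Immortalized human myoblasts (C25cl48) with HiBit knocked into endogenous HLA-B*08:01 were stimulated with 4 ng/ml IFN-beta and given compounds in 11-point 1:3 titration from 46 uM. After 24 h at 37 C, lytic HiBiT luminescence was read.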

[2] = target: Protein phosphatase 1D (Homo sapiens) (UniProt O15297); experiment: RapidFire Mass Spectrometry qHTS Assay for Modulators of WT P53-Induced Phosphatase 1 (WIP1) (AID 1347424);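 note: amount of dephosphorylated VEPPL-S-QETFS peptide product formed by WIP1; series mostly up to about 63 µM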
Sequence of Protein phosphatase 1D (Homo sapiens) (O15297 whole entry, looked up): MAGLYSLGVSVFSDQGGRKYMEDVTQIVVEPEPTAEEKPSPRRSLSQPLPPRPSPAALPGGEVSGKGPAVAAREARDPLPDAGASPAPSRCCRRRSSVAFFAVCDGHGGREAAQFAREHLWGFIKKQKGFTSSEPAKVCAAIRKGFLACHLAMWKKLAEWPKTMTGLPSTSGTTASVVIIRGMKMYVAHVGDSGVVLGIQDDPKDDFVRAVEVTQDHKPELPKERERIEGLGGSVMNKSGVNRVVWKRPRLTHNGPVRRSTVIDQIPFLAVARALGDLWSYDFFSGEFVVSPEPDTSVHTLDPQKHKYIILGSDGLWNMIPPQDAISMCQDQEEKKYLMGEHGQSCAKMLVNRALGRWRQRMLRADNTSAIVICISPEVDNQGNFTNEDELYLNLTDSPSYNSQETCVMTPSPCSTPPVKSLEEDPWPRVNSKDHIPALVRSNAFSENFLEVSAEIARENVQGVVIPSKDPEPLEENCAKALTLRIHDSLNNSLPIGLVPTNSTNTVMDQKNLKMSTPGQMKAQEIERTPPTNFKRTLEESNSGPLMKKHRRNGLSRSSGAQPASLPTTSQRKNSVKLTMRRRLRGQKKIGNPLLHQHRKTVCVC
Summary of the method: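 10 nM WIP1 preincubated with compounds 1 hr at room temperature in pH 7.5 Tris buffer with 30 mM MgCl2, 1 mM TCEP; 2 uM VEPPL-pS-QETFS phosphopeptide for 5 min, formic acid quench; dephosphorylated product quantified by RapidFire MS against labelled standard.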

[3] = target: Protein phosphatase 1D (Homo sapiens) (UniProt O15297); experiment: Rhodamine-PBP qHTS Assay for Modulators of WT P53-Induced Phosphatase 1 (WIP1) (AID 1347425)
Summary of the method: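 5 nM WIP1 + 10 uM Rh-PBP, 50 mM Tris pH 7.5, 30 mM MgCl2, 1 mM TCEP, 0.1 mM EGTA, BSA; cpds pinned, 1 hr RT; + 10 uM phosphopeptide; fluorescence 1-min reads x 11 min; delta = f1 - f0.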

[4] = Primary qHTS for inhibitors of La Crosse Virus (LACV) - induced cell death in SH-SY5Y cells (AID 1508616);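 note: top concentration of the series differs between compounds; higher means more rescue of cells from virus-induced death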
Summary of the method: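 SH-SY5Y cells (6000/well) plated 24 h, then given compounds by pin transfer and LACV at 0.01 MOI for 6 days at 37C. Viability measured by ATPLite luminescence, normalized to infected DMSO and uninfected DMSO.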

[5] = target: Calcium and integrin-binding protein 1 (Homo sapiens) (UniProt Q99828); experiment: Primary qHTS for Identification of Calcium Integrin Binding Protein 1 (CIB1) Competitor (AID 1508620);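 note: GST tagged CIB1 binding a fluorescein labelled alphaIIb integrin peptide tracer; top concentration of the series differs between compounds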
Sequence of Calcium and integrin-binding protein 1 (Homo sapiens) (Q99828 whole entry, looked up): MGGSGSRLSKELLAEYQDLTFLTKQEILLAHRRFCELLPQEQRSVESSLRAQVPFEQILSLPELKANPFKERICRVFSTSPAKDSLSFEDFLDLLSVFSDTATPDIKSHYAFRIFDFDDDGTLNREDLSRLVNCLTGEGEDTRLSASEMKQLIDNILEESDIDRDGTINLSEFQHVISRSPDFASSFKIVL
Summary of the method: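 Fluorescence polarization competition: GST-tagged CIB1 (1 uM final) preincubated with compound 15 min at room temperature, then FITC-labelled alphaIIb peptide (100 nM final) added. After 15 min at room temperature, polarization read at Ex 480/Em 540.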

[6] = Primary qHTS for small molecule stabilizers of the endoplasmic reticulum resident proteome: Secreted ER Calcium Modulated Protein (SERCaMP) assay (AID 1508630)
Summary of the method: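 GLuc-SERCaMP-expressing SH-SY5Y cells, pretreated 16 h with compound, are challenged with thapsigargin to empty ER calcium stores; after 4 h, coelenterazine is added directly to the medium and luminescence is imaged.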

[7] = A High-Content qHTS Against Drug Library for the Identification of Small Molecules that Inhibit DYT1 Early Onset Primary Dystonia-Associated Cell Pathology (AID 1645839; calls by dose curve; note: series mostly up to about 46 µM)
Summary of the method: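 Flp-In T-REx 293 cells with tetracycline-inducible EGFP-delE hTOR1A (WT EGFP-hTOR1A as reference), 800 cells/well; compound added with tetracycline, 48 h at 37 C. Fixed, permeabilized cells imaged; %pathology (punctate TorsinA) primary, cell count counterscreen.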

[8] = target: Cytochrome P450 2D6 (Homo sapiens) (UniProt P10635); experiment: Cytochrome P450 family 2 subfamily D member 6 (CYP2D6) small molecule antagonists: luciferase biochemical (cell-free) qHTS assay (AID 1645840; active = well fitted curve in the direction sought with a large enough effect in the repeat runs; an effect the other way counts as inactive or inconclusive; note: nearly all actives have a fitted effect of over 55% in size; note: potency is the fitted concentration of half-maximal effect)
Sequence of Cytochrome P450 2D6 (Homo sapiens) (P10635 whole entry, looked up): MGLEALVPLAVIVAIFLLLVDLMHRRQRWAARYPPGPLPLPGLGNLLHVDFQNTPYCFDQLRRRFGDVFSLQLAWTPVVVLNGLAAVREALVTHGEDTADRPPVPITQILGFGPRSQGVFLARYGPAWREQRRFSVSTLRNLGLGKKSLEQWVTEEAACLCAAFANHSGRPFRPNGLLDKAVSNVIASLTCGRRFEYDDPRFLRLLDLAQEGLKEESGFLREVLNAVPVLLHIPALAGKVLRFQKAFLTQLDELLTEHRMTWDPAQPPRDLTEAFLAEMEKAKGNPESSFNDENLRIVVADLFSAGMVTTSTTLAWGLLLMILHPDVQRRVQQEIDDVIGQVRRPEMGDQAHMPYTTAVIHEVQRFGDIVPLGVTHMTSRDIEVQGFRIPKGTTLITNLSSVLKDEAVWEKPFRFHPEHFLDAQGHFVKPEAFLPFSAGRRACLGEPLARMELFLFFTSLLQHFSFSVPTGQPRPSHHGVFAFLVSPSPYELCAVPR
Summary of the method: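 P450-Glo luminescent screen: recombinant CYP2D6 enzyme–proluciferin substrate mix preincubated with compound 10 min at room temperature, then NADPH regeneration added for 1 h at room temperature. Detection reagent added for 20 min; luciferin light read as relative luminescence units.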

[9] = target: Cytochrome P450 2C9 (Homo sapiens) (UniProt P11712); experiment: Cytochrome P450 family 2 subfamily C member 9 (CYP2C9) small molecule antagonists: luciferase biochemical (cell-free) qHTS assay (AID 1645842; active = well fitted curve in the direction sought with a large enough effect in the repeat runs; an effect the other way counts as inactive or inconclusive; note: series mostly up to about 57 µM; nearly all actives have a fitted effect of over 55% in size)
Sequence of Cytochrome P450 2C9 (Homo sapiens) (P11712 whole entry, looked up): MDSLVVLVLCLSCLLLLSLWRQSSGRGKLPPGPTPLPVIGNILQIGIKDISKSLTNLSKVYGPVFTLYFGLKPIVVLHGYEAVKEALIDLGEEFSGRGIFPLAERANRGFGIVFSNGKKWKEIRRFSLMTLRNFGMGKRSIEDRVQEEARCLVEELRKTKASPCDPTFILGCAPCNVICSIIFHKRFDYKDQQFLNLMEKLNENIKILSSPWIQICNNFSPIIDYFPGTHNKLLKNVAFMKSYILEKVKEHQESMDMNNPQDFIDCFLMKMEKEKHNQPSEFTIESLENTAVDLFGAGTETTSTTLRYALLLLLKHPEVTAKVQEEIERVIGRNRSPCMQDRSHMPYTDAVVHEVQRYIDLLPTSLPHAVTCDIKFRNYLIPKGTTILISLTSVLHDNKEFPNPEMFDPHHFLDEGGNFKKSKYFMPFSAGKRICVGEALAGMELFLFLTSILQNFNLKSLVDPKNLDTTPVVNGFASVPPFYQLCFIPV
Summary of the method: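 Luminescence, after 20 min with luciferin detection reagent, reflected CYP2C9 turnover during a 1 h NADPH-driven reaction at 37C. Enzyme-substrate mix contained 0.4% bovine serum albumin and was preincubated with compound 10 min at room temperature.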

[10] = Counterscreen qHTS for small molecule stabilizers of the endoplasmic reticulum resident proteome: GLuc-NoTag assay (AID 1508627);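 note: SH-SY5Y cells given compound then 100 nM thapsigargin to empty ER calcium; series mostly up to about 76 µM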
Summary of the method: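 SH-SY5Y cells stably expressing constitutively secreted GLuc without SERCaMP tag, exposed to compound for 19 hr, then to 100 nM thapsigargin for 4 hr at 37C. Medium luciferase was read by coelenterazine luminescence without lysis.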

[11] = Confirmatory qHTS for small molecule stabilizers of the endoplasmic reticulum resident proteome: Secreted ER Calcium Modulated Protein (SERCaMP) assay (AID 1508628); note: series mostly up to about 76 µM; nearly all actives have a fitted effect of over 40% in size
Summary of the method: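 SH-SY5Y cells stably expressing GLuc-SERCaMP, treated 16 h with compound (primary 1.53, 7.67, 38.3 uM; confirmation 11 concentrations, up to 76.6 uM), then 100 nM thapsigargin for 4 h. Secreted Gaussia luciferase in medium read by coelenterazine luminescence.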

[12] = qHTS for inhibitors of adenylyl cyclases using a fission yeast platform: a pilot screen against the NCATS LOPAC library (AID 1347410)
Summary of the method: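 GFP from fbp1-GFP reporter, read by Acumen laser cytometry, indicates AC inhibition in fission yeast expressing AC9, GNAS and PDE4D2. Cells grown 18 h in the dark at 30C with compounds, final up to 57 uM.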

[13] = Validation qHTS assay for inhibitors of Activation Induced Cytidine Deaminase (AID): UDG Counterscreen signal (AID 1347427)
Summary of the method: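 Counterscreen read of UDG activity (2 U/mL, 4/3x) in the FRET deamination format with AID (1 uM, 4/3x), DJC20/DJC23 substrates (250 nM, 4x), 4 h at room temperature. NaOH stop, fluorescence at 560 ex/665 em.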

[14] = target: Single-stranded DNA cytosine deaminase (Homo sapiens) (UniProt Q9GZX7); experiment: Validation qHTS assay for inhibitors of Activation Induced Cytidine Deaminase (AID): AID signal (AID 1347429)
Sequence of Single-stranded DNA cytosine deaminase (Homo sapiens) (Q9GZX7 whole entry, looked up): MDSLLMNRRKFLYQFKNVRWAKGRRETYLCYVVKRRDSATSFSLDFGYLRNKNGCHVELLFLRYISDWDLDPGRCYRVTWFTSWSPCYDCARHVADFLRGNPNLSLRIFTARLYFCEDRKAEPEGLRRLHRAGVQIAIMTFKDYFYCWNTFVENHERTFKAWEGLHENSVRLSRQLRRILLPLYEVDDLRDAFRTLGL
Summary of the method: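 FRET deamination assay: 1 uM AID (4/3x stock) with UDG, compound up to 114 uM, then 250 nM DJC20/DJC23 substrate (4x stock) for 4 hr at room temperature. NaOH added, 30 min; fluorescence read 540/590 nm.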

[15] = target: Calcium and integrin-binding protein 1 (Homo sapiens) (UniProt Q99828); experiment: Validation qHTS for Identification of Calcium Integrin Binding protein 1 (CIB1) Competitor (AID 1508618)
Summary of the method: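 Displacement of FITC-alphaIIb peptide (100 nM) from CIB1-GST (1 uM) is monitored by polarization in quantitative HTS format; buffer carries 5 mM CaCl2 and 125 mM NaCl at pH 7.4, incubations are at room temperature.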

| SMILES | Potency [1] | outcome [2] | outcome [3] | Potency [4] | outcome [5] | Potency [6] | Potency [7] | Potency [8] | Potency [9] | outcome [10] | Potency [11] | outcome [12] | outcome [13] | outcome [14] | outcome [15] |
| --- | --- | --- | --- | --- | --- | --- | --- | --- | --- | --- | --- | --- | --- | --- | --- |
| CCN[C@H]1C[C@H](C)S(=O)(=O)c2sc(S(N)(=O)=O)cc21 | inactive | inactive | inactive | inactive | inactive | inactive | inactive | inactive | inactive |  |  |  |  |  |  |
| CCOCC(O)COc1ccc(NC(=O)CC[S+](C)C)cc1 (stereo not given) | inactive | inactive | inactive | inactive | inactive | inactive | inactive | inactive | inactive |  |  |  |  |  |  |
| CC(C)C1CCC(C(=O)N[C@H](Cc2ccccc2)C(=O)O)CC1 (stereo not given in full) | inactive | inactive | inactive | inactive | inactive | inactive | inactive | inactive |  |  |  |  |  |  |  |
| CC(C)(Sc1cc(C(C)(C)C)c(O)c(C(C)(C)C)c1)Sc1cc(C(C)(C)C)c(O)c(C(C)(C)C)c1 | inactive | inactive | inactive | inactive | inactive | inactive | inactive | inactive | inactive | inactive | inactive |  |  |  |  |
| CN(C)CCc1c[nH]c2ccc(CS(=O)(=O)N3CCCC3)cc12 | inactive | inactive | inactive | inactive | inactive | inactive | inactive | inactive | inactive |  |  |  |  |  |  |
| CC1=NN(c2ccccc2)C(=O)C1 | inactive | inactive | inactive | inactive | inactive | inactive | inactive |  |  |  |  |  |  |  |  |
| O=c1cc(O)c(Cl)c[nH]1 | inactive | inactive | inactive | inactive | inactive | inactive | inactive | inactive | inactive |  |  |  |  |  |  |
| Nc1nc(N)nc(-c2cc(Cl)ccc2Cl)n1 | inactive | inactive | inactive | inactive | inactive | inactive | inactive | inactive | inactive |  |  |  |  |  |  |
| CCCCCCNC(=O)n1cc(F)c(=O)[nH]c1=O | inactive | inactive | inactive | inactive | inactive | inactive | inactive | 15.5 µM (active) |  |  |  |  |  |  |  |
| CCn1cc(C(=O)O)c(=O)c2cc(F)c(N3CCNCC3)cc21 | inactive | inactive | inactive | inactive | inactive | inactive | inactive | inactive | inactive |  |  |  |  |  |  |
| NC(=O)c1cccc(N)c1 | inactive |  |  |  | inactive | inactive |  |  |  |  |  | inactive | inactive | inactive | inactive |
